# This is a sample that favours compounds with a hit; in the whole collection about 6% have one here.
# D1 antagonist: Antagonist of Human D 1 Dopamine Receptor: qHTS; D(1A) dopamine receptor (Homo sapiens), P21728; HEK293 TREx D1 cells, calcium flux, dopamine EC80; active compounds read low; activity change, negative = inhibition, % at 10 µM; actives 3.2% (n = 360,000); AID 504652, 2011; in the data active = activity change below about -30%; note: % is set by controls: 0 for no effect and ±100 for the full control effect
# Target sequence (P21728 whole entry, looked up): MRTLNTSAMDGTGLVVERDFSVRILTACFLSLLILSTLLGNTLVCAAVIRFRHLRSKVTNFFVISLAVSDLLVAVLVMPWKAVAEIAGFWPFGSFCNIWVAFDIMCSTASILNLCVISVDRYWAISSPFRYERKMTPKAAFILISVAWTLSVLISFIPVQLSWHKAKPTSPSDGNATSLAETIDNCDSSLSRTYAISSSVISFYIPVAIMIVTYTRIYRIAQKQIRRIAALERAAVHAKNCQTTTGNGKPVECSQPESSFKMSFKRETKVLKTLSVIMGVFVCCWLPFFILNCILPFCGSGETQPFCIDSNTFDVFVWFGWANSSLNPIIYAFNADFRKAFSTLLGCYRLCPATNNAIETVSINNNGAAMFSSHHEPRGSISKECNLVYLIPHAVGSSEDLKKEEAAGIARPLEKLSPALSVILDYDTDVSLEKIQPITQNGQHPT
#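 Antagonism measured as reduced calcium response to an EC80 dopamine addition following 180 s compound pre-read; cells were inducible HEK293 Trex D1 plated overnight at 30 C, read kinetically at 1 cycle/sec.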
# DRD3 antagonist: qHTS of D3 Dopamine Receptor Antagonist: qHTS; actives 2.5% (n = 360,000); max response, negative = inhibition, %; AID 652054, 2013; D(3) dopamine receptor (Homo sapiens), P35462; D3R cells, DiscoveRx beta-arrestin luminescence, antagonist mode; active compounds read low; in the data active = max response below about -50%; inconclusive = no clear call, values can overlap the other calls; note: % is set by controls: 0 for no effect and ±100 for the full control effect
#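 Cells expressing the human receptor were seeded at 1500 cells/well, incubated overnight at 37 degrees C in 5% CO2, then exposed to library compounds with dopamine controls for 90 minutes at 37 degrees C before luminescent detection.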
# D1 agonist: Allosteric Agonists of the Human D1 Dopamine Receptor: qHTS | D(1A) dopamine receptor (Homo sapiens), P21728 | HEK293 T-REx D1 cells, calcium flux, agonist mode | activation, % at 2 µM | actives 1% (n = 360,000) | AID 504660, 2011; in the data active = activation above about 30%; note: 0% is about no effect
#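 Inducible HEK293 T-REx D1 cells, force-coupled to calcium signalling, were plated at 4000 cells/well with tetracycline and held overnight at 30 C. After no-wash calcium dye loading, compound-evoked calcium rise over 180 s flagged agonists.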
# D1 potentiator: Potentiators of Human D1 Dopamine Receptor: qHTS; AID 504651, 2011; actives 0.036% (n = 360,000); potentiation, % at 10 µM; HEK293 TREx D1 cells, calcium flux, dopamine EC20 potentiation; D(1A) dopamine receptor (Homo sapiens), P21728; in the data active = potentiation above about 30%; note: 0% is about no effect
# D3 ag: qHTS of D3 Dopamine Receptor Agonist: qHTS | D3R DiscoveRx beta-arrestin cells, luminescence, 90 min | max activation, % | actives 0.58% (n = 410,000); in the data active = max activation above about 30%; note: 0% is about no effect
#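 Agonist-mode cell screen: cells plated at 1500/well and incubated overnight at 37 °C, then exposed to library compounds for 90 min at 37 °C. Detection reagent was added for 30–60 min at room temperature, and luminescence was read.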
# An asterisk follows results filed as active; ? = inconclusive; nt = no result shown; ! = a repeat was not active.
SMILES,D1 antagonist,DRD3 antagonist,D1 agonist,D1 potentiator,D3 ag
N#C/C(=C(/O)c1ccc(Cl)cc1)c1nc2ccccc2[nH]1,9,-2,3,8,14
CCN(Cc1nc(-c2ccc(OC)c(OC)c2)no1)C(=O)c1ccc2c(c1)OCO2,-2,13,5,0,-27
O=P(c1ccccc1)(c1ccccc1)N(c1ccccc1)c1ccccc1,-4,-54*,4,-5,-9
CCOC(=O)N1CCN(C(=O)c2nc3ccccc3s2)CC1,-34*,49,4,4,-4
CN(C(=O)CSc1nc2ccccc2n1CC(=O)N(C)C1CCCCC1)c1ccccc1,-1,nt,-2,1,-16
Cc1ccc(C)c(Cn2c(=O)cc(C(F)(F)F)c3c(C)nn(C)c32)c1,11,nt,4,-6,-3
Cc1ccc(-n2c(CCc3nc4ccccc4[nH]3)n[nH]c2=S)cc1,7,-51*,4,-3,-19
Cc1[nH]c2ccccc2c1CN1CCN(c2ccccn2)CC1,3,-67*,6,-9,-27
CCN(CC)CCNC(=O)c1ccc(NC(=O)c2ccccc2-c2ccc(C(F)(F)F)cc2)cc1,-19,-28,70*,-3,-22
COc1ccccc1OCC(O)CO (configuration not stated),-16,5,3,-4,83*!
O=c1cc(-c2ccccc2Cl)oc2c(NS(=O)(=O)c3cc(Cl)cc(Cl)c3O)ccc(O)c12,-52*,26,82*,-9,36*
COc1cccc(N/C(SCc2ccccc2F)=C(/C#N)C(=O)NCc2cccs2)c1,-40*,-22,34*,-3,-5
O=C(Nc1ccc(O)cc1)N1CCOCC1,-39*,-4,5,-2,3
COCCNC(=O)C1(C)CCCN(C(=O)CCc2ccccc2)C1 (configuration not stated),nt,13,nt,nt,8
COc1ccc(NC(=O)N2CCCC(c3ccccc3)C2)cc1 (configuration not stated),-2,4,0,-2,33*
Cc1ccc(NC(=O)CSc2nc(C3CCCC3)nc3c2c(=O)n(C)c(=O)n3C)c(C)c1,-9,nt,-1,-2,9
COc1ccccc1N1CCN(CCCCNC(=O)c2ccc3ccccc3c2)CC1,-54*,nt,11,-5,nt
CCc1ccc(NC(=O)Cn2ncc3c(C)n(Cc4cccc(Cl)c4)c(C)c3c2=O)cc1,4,nt,1,-3,1
Clc1ccccc1Cn1nnc(-c2cccs2)n1,-16,-2,20,-8,-22
COc1ccc(C(CNC(=O)c2cccc(S(=O)(=O)Nc3ccc(F)cc3)c2)N(C)C)cc1 (configuration not stated),-23,?,44*,-6,-31
N#Cc1ccc(OCc2c(-c3ccccc3)nnn2CC(=O)O)cc1,nt,0,nt,nt,3
CC(=O)Nc1ccc(NC(=O)c2ccccc2C)cc1,6,-30,-1,6,1
CCN1CCN(C(=O)c2ccc3c(c2)N(Cc2ccccc2)C(=O)c2ccccc2S3(=O)=O)CC1,9,-72*,5,-6,-15
O=C1CC(c2ccccc2)Cc2[nH]c(=O)c(C(=O)Nc3cccc(F)c3)cc21 (configuration not stated),1,nt,6,0,-7
CCOC(=O)CN1C(=O)N[C@@H](CCc2ccccc2)C(C(C)=O)=C1C,nt,-1,nt,nt,22
SMILES,D1 antagonist,DRD3 antagonist,D1 agonist,D1 potentiator,D3 ag
CCCSc1cc(NCCOC(=O)CCC)c([N+](=O)[O-])c2nonc12,-12,-14,1,11,1
c1ccc(-c2nc(N3CCNCC3)nc3ccccc23)cc1,-10,-12,34*,-7,-3
CC(=O)Nc1ccc(NC(=O)CCC(=O)OCC(=O)c2cccc([N+](=O)[O-])c2)cc1,-67*,-18,3,-2,-6
CCCCn1c(=O)[nH]c(=O)c2c1nc(-c1cc3c(cc1Br)OCO3)n2C,6,5,2,-3,0
CC(C)(C)OC(=O)C[C@@H]1C/C=C\C[C@@H](CC(=O)N(CCO)Cc2ccccc2)C(=O)N2CCC[C@@H]2COC1=O,nt,7,nt,nt,35*
COc1ccc(-c2nc(SCC(=O)NCCc3ccc(OC)c(OC)c3)n[nH]2)cc1,-10,nt,-1,-1,10
O=C(CCn1c(=O)c2cccn2c2cccnc21)NCc1ccccc1Br,9,nt,1,-2,-14
CC(=O)N1CCN(c2ccc(NC(=O)c3ccc4c(c3)OCCO4)cc2)CC1,-27,-8,0,0,-7
Cc1nc(-c2ccccc2O)n(S(=O)(=O)N(C)C)n1,3,13,0,-2,31*
COc1ccc(CN2CCN(CC(O)Cn3c4ccccc4c4ccccc43)CC2)cc1 (configuration not stated),-94*,4,23,-6,-3
Cc1cccc(Cn2cnc3c(nnn3Cc3ccccc3F)c2=O)c1,9,3,1,-6,56*
OCCN1CCN(CC(O)COc2ccc3c(c2)OCO3)CC1 (configuration not stated),0,?,3,2,0
O=C(CNS(=O)(=O)c1ccccc1)NCc1ccccn1,-6,-51*,2,-10,2
CCOC(=O)N1CCC(N(CCCOC)C(=O)Nc2cccc(OC)c2)CC1,-31*,18,2,1,-7
Cc1ccc(S(=O)(=O)N2CCN(C(=O)CSc3ccc(Cl)cc3)CC2)cc1,-17,4,1,-4,7
CCNC(COC(=O)c1ccc([N+](=O)[O-])cc1)C1CCCCC1 (configuration not stated),nt,12,nt,nt,-14
CNS(=O)(=O)c1ccc(NC(=O)Nc2cccc(F)c2)cc1,-50*,-15,4,-11,5
CN(C)c1ccc(/C=c2\sc3nc(-c4ccccc4)nn3c2=O)cc1,-57*,nt,6,-9,nt
N=C(N)n1cccn1,nt,nt,nt,nt,6
